A number with no mark means an inactive call. Records with an inconclusive call do not appear. A call without a number means that no potency is given here. Active and inactive are the calls of the source. Unless noted, calls come from the whole dose curve; as a rule, active = well fitted curve in the direction sought with a large enough effect in the repeat runs; inconclusive = weak or mixed curves; inactive = no such curve, though single readings can be large; an effect the other way counts as inactive or inconclusive.
Tests used:
[1] = qHTS assay to test for compound auto fluorescence at 460 nm (blue) in HEK293 cell free culture (AID 720681)
Procedure, shortened: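 Blue fluorescence (Ex 405/Em 460 nm, triamterene-equivalent) was read immediately after pin transfer of compound or DMSO into medium (DMEM, 10% FBS) without cells.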

[2] = qHTS assay to test for compound auto fluorescence at 535 nm (green) in HEK293 cell free culture (AID 720682)
Procedure, shortened: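 Measurement is a direct plate read of green fluorescence (485 nm in, 535 nm out) after compound addition to serum-supplemented DMEM lacking cells, with fluorescein used to express intensities.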

[3] = qHTS assay to test for compound auto fluorescence at 590 nm (red) in HEK293 cell free culture (AID 720683)
Procedure, shortened: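 Red-channel autofluorescence of compounds in culture medium (DMEM, 10% FBS), no cells, measured at 540/590 nm. Rose Bengal sodium is the reference fluorophore for equivalence.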

[4] = qHTS assay to test for compound auto fluorescence at 590 nm (red) in HepG2 cell free culture (AID 720684)
Procedure, shortened: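 Cell-free; medium MEM + 10% FBS; compound or DMSO added by pintool; read Ex 540/Em 590 nm; Rose Bengal sodium as red reference fluorophore.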

[5] = qHTS assay to test for compound auto fluorescence at 535 nm (green) in HepG2 cell free culture (AID 720686)
[6] = qHTS assay to test for compound auto fluorescence at 460 nm (blue) in HepG2 cells (AID 720687)
Procedure, shortened: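 Blue-channel autofluorescence (Ex/Em 405/460 nm, triamterene-equivalent) was measured after 1 hr compound exposure at 37 C, 5% CO2. Cells were HepG2, plated overnight at 37 C in MEM plus 10% FBS.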

[7] = target: Glucocorticoid receptor (Homo sapiens) (UniProt P04150); assay: qHTS assay to identify small molecule agonists of the glucocorticoid receptor (GR) signaling pathway (AID 720691; active = well fitted activation curve with a large enough effect in the signal ratio in the repeat runs, not every such curve was filed as active; the % refers to the signal ratio)
Glucocorticoid receptor (Homo sapiens), sequence (P04150 whole entry, looked up): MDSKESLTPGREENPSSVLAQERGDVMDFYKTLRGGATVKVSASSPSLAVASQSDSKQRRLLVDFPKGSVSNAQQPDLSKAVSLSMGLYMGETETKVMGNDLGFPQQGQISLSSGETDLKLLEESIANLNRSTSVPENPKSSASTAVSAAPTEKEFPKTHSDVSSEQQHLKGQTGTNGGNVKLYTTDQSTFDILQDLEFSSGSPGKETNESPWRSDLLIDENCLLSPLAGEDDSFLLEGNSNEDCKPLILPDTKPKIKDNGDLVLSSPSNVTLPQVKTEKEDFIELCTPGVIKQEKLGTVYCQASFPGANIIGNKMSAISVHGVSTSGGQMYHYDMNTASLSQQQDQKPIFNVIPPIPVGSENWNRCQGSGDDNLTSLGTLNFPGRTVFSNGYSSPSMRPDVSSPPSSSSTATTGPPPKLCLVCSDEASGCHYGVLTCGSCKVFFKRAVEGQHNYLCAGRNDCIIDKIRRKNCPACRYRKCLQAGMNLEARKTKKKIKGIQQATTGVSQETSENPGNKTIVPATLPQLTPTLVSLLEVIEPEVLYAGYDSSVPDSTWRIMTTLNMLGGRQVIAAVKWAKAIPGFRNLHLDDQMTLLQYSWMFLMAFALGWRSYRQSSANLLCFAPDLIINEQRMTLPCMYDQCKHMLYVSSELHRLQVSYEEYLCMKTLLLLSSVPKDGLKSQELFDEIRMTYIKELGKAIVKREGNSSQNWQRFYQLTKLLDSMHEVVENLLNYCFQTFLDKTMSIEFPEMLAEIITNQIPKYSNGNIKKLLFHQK
Procedure, shortened: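 A HeLa cervical cancer line expressing GR and a glucocorticoid response element-driven beta-lactamase gene is treated with compounds for 18 h; LiveBLAzer B/G FRET substrate is then applied and fluorescence read.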

[8] = target: Glucocorticoid receptor (Homo sapiens) (UniProt P04150); assay: qHTS assay to identify small molecule antagonists of the glucocorticoid receptor (GR) signaling pathway (AID 720692; active = well fitted inhibition curve with a large enough effect in the signal ratio in the repeat runs, not every such curve was filed as active; the % refers to the signal ratio)
Procedure, shortened: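 GRE-bla HeLa line, dex-stimulated (5 nM final). Compound exposure 18 h, 37 C. Beta-lactamase FRET read after 2 h RT substrate.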

[9] = qHTS assay for identifying genotoxic compounds that show differential cytotoxicity against isogenic chicken DT40 cell lines with known DNA damage response pathways - wild type cell line (AID 743012); note: nearly all actives have a fitted effect of over 60% in size; note: potency is the fitted concentration of half-maximal effect
Procedure, shortened: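 300 wt DT40 cells/well; cpd (DMSO) pintool-transferred after ~0.5 h at 37 C/5% CO2; 40 h incubation; CellTiter-Glo added, 30 min RT; luminescence read.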

[10] = qHTS assay for identifying genotoxic compounds that show differential cytotoxicity against isogenic chicken DT40 cell lines with known DNA damage response pathways - Rev3 mutant cell line (AID 743014); note: nearly all actives have a fitted effect of over 55% in size; note: potency is the fitted concentration of half-maximal effect
[11] = qHTS assay for identifying genotoxic compounds that show differential cytotoxicity against isogenic chicken DT40 cell lines with known DNA damage response pathways - Rad54/Ku70 mutant cell line (AID 743015); note: nearly all actives have a fitted effect of over 60% in size; note: potency is the fitted concentration of half-maximal effect
[12] = qHTS assay to identify small molecule antagonists of the androgen receptor (AR) signaling pathway - cell viability counter screen (AID 743033; note: nearly all actives have a fitted effect of over 45% in size; note: potency is the fitted concentration of half-maximal effect)
[13] = target: Androgen receptor (Homo sapiens) (UniProt P10275); assay: qHTS assay to identify small molecule antagonists of the androgen receptor (AR) signaling pathway (AID 743035; active = well fitted inhibition curve with a large enough effect in the signal ratio in the repeat runs, not every such curve was filed as active; the % refers to the signal ratio; note: potency is the fitted concentration of half-maximal effect)
Androgen receptor (Homo sapiens), sequence (P10275 whole entry, looked up): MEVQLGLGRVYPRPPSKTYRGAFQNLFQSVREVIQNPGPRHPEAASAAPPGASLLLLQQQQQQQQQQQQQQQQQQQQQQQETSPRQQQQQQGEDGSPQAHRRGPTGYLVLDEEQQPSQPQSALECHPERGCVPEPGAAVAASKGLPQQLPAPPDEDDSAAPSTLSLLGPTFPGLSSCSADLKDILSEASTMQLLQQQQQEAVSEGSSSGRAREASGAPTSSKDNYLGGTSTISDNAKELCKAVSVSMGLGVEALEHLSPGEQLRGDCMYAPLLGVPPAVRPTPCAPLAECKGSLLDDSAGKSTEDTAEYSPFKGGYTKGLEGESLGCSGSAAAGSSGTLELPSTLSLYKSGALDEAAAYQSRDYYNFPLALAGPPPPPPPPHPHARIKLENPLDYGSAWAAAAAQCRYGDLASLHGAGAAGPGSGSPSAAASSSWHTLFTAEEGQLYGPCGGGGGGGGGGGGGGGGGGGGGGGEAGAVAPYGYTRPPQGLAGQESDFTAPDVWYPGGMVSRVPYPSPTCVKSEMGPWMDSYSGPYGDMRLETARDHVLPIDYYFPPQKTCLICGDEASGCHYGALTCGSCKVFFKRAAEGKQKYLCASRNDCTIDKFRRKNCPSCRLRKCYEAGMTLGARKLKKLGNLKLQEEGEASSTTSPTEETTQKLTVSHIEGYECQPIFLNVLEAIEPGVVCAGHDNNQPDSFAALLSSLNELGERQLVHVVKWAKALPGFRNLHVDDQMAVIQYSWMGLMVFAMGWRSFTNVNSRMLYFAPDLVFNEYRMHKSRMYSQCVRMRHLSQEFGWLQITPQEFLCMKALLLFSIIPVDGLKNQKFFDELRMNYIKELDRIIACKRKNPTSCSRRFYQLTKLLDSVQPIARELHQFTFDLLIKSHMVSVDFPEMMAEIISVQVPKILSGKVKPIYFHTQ
Procedure, shortened: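 In this cell-based reporter screen, compounds were tested in concentration series against R1881-activated HEK293 cells expressing beta-lactamase under UAS control; after 16 h at 37C, FRET substrate was added and fluorescence read 2 h later.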

[14] = target: Androgen receptor (Homo sapiens) (UniProt P10275); assay: qHTS assay to identify small molecule agonists of the androgen receptor (AR) signaling pathway (AID 743036; active = well fitted activation curve with a large enough effect in the signal ratio in the repeat runs, with a control signal flat, not every such curve was filed as active; the % refers to the signal ratio)
Procedure, shortened: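 Beta-lactamase under UAS control, stably integrated in HEK293 GripTite cells, reports receptor activation. After 16 h compound treatment, cells received FRET substrate for 2 h at room temperature before fluorescence reading.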

[15] = target: Androgen receptor (Homo sapiens) (UniProt P10275); assay: qHTS assay to identify small molecule agonists of the androgen receptor (AR) signaling pathway using the MDA cell line (AID 743040; note: nearly all actives have a fitted effect of over 20% in size)
Procedure, shortened: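 Luciferase agonist assay: 16 h compound exposure at 37C without CO2 in MDA-kb2 AR-luc cells, whose MMTV promoter responds to both AR and GR. Luminescence measured after 30 min room-temperature incubation with ONE-Glo.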

[16] = qHTS assay to identify small molecule antagonists of the androgen receptor (AR) signaling pathway using the MDA cell line - cell viability counter screen (AID 743041; note: nearly all actives have a fitted effect of over 45% in size)
Procedure, shortened: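 Viability read by CellTiter-Fluor fluorescence in the same wells as the antagonist screen, added after 15.5 h of a 16 h, 37C exposure. Human breast carcinoma MDA-kb2 AR-luc cells, compounds co-dosed with agonist R1881.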

[17] = target: Androgen receptor (Homo sapiens) (UniProt P10275); assay: qHTS assay to identify small molecule antagonists of the androgen receptor (AR) signaling pathway using the MDA cell line (AID 743042; note: nearly all actives have a fitted effect of over 55% in size; note: potency is the fitted concentration of half-maximal effect)
Procedure, shortened: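 Antagonist mode: compounds plus R1881 agonist added to MDA-kb2 AR-luc cells, incubated 16 h at 37C. Luciferase reporter luminescence quantified, with multiplexed CellTiter-Fluor readout for cell viability.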

[18] = qHTS assay to test for compound auto fluorescence at 460 nm (blue) in HepG2 cell free culture (AID 720685)
Procedure, shortened: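 Cell-free plates of MEM plus 10% FBS received 23 nL compound or DMSO vehicle; blue-channel (405/460 nm) intensity scored against triamterene as reference fluorophore.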

[19] = qHTS assay to identify small molecule antagonists of the glucocorticoid receptor (GR) signaling pathway - cell viability counter screen (AID 720693); note: nearly all actives have a fitted effect of over 55% in size

| SMILES | outcome [1] | outcome [2] | outcome [3] | outcome [4] | outcome [5] | outcome [6] | Potency [7] | outcome [8] | Potency [9] | Potency [10] | Potency [11] | Potency [12] | Potency [13] | outcome [14] | outcome [15] | Potency [16] | Potency [17] | outcome [18] | outcome [19] |
| --- | --- | --- | --- | --- | --- | --- | --- | --- | --- | --- | --- | --- | --- | --- | --- | --- | --- | --- | --- |
| O=C(Nc1ccc(Cl)c(Cl)c1)C1CC1 | inactive | inactive | inactive | inactive | inactive | inactive | inactive | inactive | 29.8 µM (active) | 26.6 µM (active) | 29.8 µM (active) | inactive | 19 µM (active) | inactive | inactive | inactive | 29.8 µM (active) |  |  |
| CC(=O)c1sc(C)nc1C | inactive | inactive | inactive | inactive | inactive | inactive | inactive | inactive | inactive | inactive | inactive | inactive |  |  |  | inactive |  | inactive |  |
| COc1nccnc1NS(=O)(=O)c1ccc(N)cc1 | inactive | inactive | inactive | inactive | inactive | inactive |  |  | inactive | inactive | inactive | inactive |  | inactive | inactive | inactive | inactive | inactive | inactive |
| Nc1cccc(O)c1 | inactive | inactive | inactive | inactive | inactive | inactive | inactive | inactive | inactive | inactive |  | inactive |  |  |  | inactive |  | inactive |  |
| O=C1O[C@@H]2[C@@H](O)[C@H](O)O[C@@H]2[C@H]1O | inactive | inactive | inactive | inactive | inactive | inactive | inactive | inactive | inactive |  | inactive | inactive |  |  |  | inactive |  | inactive |  |
| CC(C)CC(C)CC(C)CC(C)COC(=O)c1ccccc1C(=O)OCC(C)CC(C)CC(C)CC(C)C (centres undefined) | inactive | inactive | inactive | inactive | inactive | inactive |  |  | inactive | 25.3 µM (active) |  | inactive |  |  |  | inactive |  | inactive | inactive |
| O=C(/N=N/C(=O)OCc1ccccc1)OCc1ccccc1 | inactive | inactive | inactive | inactive | inactive | inactive |  |  |  |  | 61.1 µM (active) | inactive |  |  |  | inactive |  |  |  |
| c1ccc2c(c1)ccc1c3ccccc3ccc21 | inactive | inactive | inactive | inactive | inactive | inactive |  |  | inactive | inactive |  |  |  |  |  | inactive |  | inactive | inactive |
| CCCCC(CC)COCCO (centres undefined) | inactive | inactive | inactive | inactive | inactive | inactive | inactive |  | inactive | inactive |  | inactive |  |  |  | inactive |  |  | inactive |
| On1nnc2ccccc21 | inactive | inactive | inactive | inactive | inactive | inactive | inactive | inactive |  |  |  | 0.616 µM (active) |  |  |  | inactive |  | inactive | inactive |
| C=C(C)C(=O)OCCN(CC)CC | inactive | inactive | inactive | inactive | inactive | inactive | inactive | inactive | inactive |  | inactive | inactive |  | inactive | inactive | inactive | inactive | inactive | inactive |
| CCCN1C[C@H](CSC)C[C@@H]2c3cccc4[nH]cc(c34)C[C@H]21 | inactive | inactive | inactive | inactive | inactive | inactive | inactive | inactive |  | inactive |  | inactive |  |  |  |  |  | inactive | inactive |
| O=C(CCNNC(=O)c1ccncc1)NCc1ccccc1 | inactive | inactive | inactive | inactive | inactive | inactive | inactive | inactive | inactive | inactive |  | inactive |  |  |  | inactive |  | inactive | inactive |
| C[Si](C)(C)C | inactive | inactive | inactive | inactive | inactive | inactive | inactive | inactive | inactive |  |  | inactive |  |  |  | inactive |  | inactive |  |

— PubChem BioAssay (Tox21)
